The source of these data is PubChem BioAssay (NCI).

Structures are written as SMILES. Several values for one entry are separate records, joined by “and”; a condition that tells them apart may be missing. Equal values may be shown once. This is part of a sample that, as a whole, favours compounds with a hit. Of some 83,000 tested, about 20% had one in any assay.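 Cell lines were cultured in 96-well plates, exposed to a single compound concentration, and assessed for percent growth 48 hours later.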 Activity calls are given as the source filed them. The calls were made as follows: active = growth percent below 10; inactive = the rest.

Assay in all cases: NCI-60 one-dose screen, 48 h (100 = growth as untreated, 0 = no growth, -100 = all killed)
Details in all cases: 10 µM unless noted

Test [1] concerns HCT-15 colon.
In test [2] the test system is HT29 colon.
Test [3] deals with SNB-75 CNS.
Test [4] concerns SNB-19 CNS.
Test [5] relates to U251 CNS.
The subject of test [6] is PC-3 prostate.
The subject of test [7] is SK-MEL-5 melanoma.
For test [8], the system named is UACC-62 melanoma.
The subject of test [9] is LOX IMVI melanoma.
For test [10], the system named is SK-MEL-28 melanoma.
The test system of test [11] is SK-MEL-2 melanoma.
The subject of test [12] is EKVX NSCLC.
The subject of test [13] is SN12C renal.
The subject of test [14] is UO-31 renal.
The test system of test [15] is TK-10 renal.
Test [16] has as its system ACHN renal.
The subject of test [17] is CAKI-1 renal.
Test [18] has as its system A498 renal.
Test [19] has as its system CCRF-CEM leukemia.
The test system of test [20] is MOLT-4 leukemia.

`COc1cc(/C=N/NC(=O)CCN2c3ccccc3Sc3ccccc32)cc(OC)c1OC`: the growth was 96.4% (inactive) in test [1]; 90% (inactive) in test [2]; 91.6% (inactive) in [3]; 90.4% (inactive) in test [4]; 97.8% (inactive) in [5]; 61.4% (inactive) in test [6]. The growth in test [7] was 76.5% (inactive); in test [8], 62.6% (inactive); in test [9], 79.5% (inactive); in test [10], 97.5% (inactive); in test [11], 98.4% (inactive); in test [12], 72.7% (inactive). For the same compound, the growth was 76.8% (inactive) in test [13]; 63.7% (inactive) in [14]; 110% (inactive) in [15]; 76% (inactive) in [16]; 67.1% (inactive) in test [17]; 61.1% (inactive) in test [18]. In addition, the growth in test [19] is 73.9% (inactive); in test [20], 71.5% (inactive).

As to `O=C1C(N2CCOCC2)=C(I)C(=O)c2ncccc21`, the growth in test [1] is 67.1% (inactive); in [2] it was 102% (inactive); in [3], 66.3% (inactive); in test [4], 73% (inactive); in test [5], 61.9% (inactive); in test [6], 79.4% (inactive). The growth is 89.4% (inactive) in test [7]; 69.5% (inactive) in test [8]; 43.4% (inactive) in test [9]; 96.6% (inactive) in test [10]; 91.1% (inactive) in [11]; 89.3% (inactive) in [12]. The growth in [13] is 60.6% (inactive); in test [14], 54.3% (inactive); in test [15], 111% (inactive); in test [16], 58.7% (inactive); in test [17], 76.1% (inactive); in test [18], 102% (inactive). In addition, the growth in test [19] is 62.4% (inactive); in test [20], 50.5% (inactive).

As for `O=[N+]([O-])c1ccc(S(=O)Cc2ccccc2)c([N+](=O)[O-])c1` (stereo not given), the growth in test [1] was 6.6% (active) and -44.4% (active); in test [2] it was -67.6% (active) and -20.6% (active); in [3], 105% (inactive) and 50% (inactive); in test [4] it was 92.8% (inactive) and 97.7% (inactive); in test [5] it was 93.6% (inactive) and 91% (inactive); in test [6] it was 93.9% (inactive) and 82.8% (inactive). Besides, the growth in test [7] is 88% (inactive) and 75.9% (inactive); in [8], 54.6% (inactive) and 82.2% (inactive); in test [9] it was -75.4% (active) and -31.4% (active); in [10], 89.4% (inactive) and 23% (inactive); in test [11], 82.9% (inactive) and 87.7% (inactive); in test [12] it was 90.4% (inactive). Moreover, the growth is 62.5% (inactive) and 87.4% (inactive) in [13]; -24.9% (active) and -40.3% (active) in test [14]; 32.5% (inactive) and -27.2% (active) in [15]; -58.6% (active) and -91.6% (active) in test [16]; 35.8% (inactive) and -14.6% (active) in test [17]; 98% (inactive) and 85.1% (inactive) in test [18]. Further, the growth was -15% (active) and 0.711% (active) in test [19]; 81.6% (inactive) and 1.31% (active) in [20].

For `COc1ccc(S(=O)(=O)Nc2cc(Sc3cccc4cccnc34)c(O)c3ccccc23)cc1`, the growth in [1] is 10.9% (inactive); in test [2], -37.8% (active); in test [3] it was 62.5% (inactive); in test [4] it was 43% (inactive); in test [5], 4.81% (active); in [6], 26.3% (inactive). The growth in test [7] was -32.7% (active); in [8], -28.1% (active); in test [9], -55.8% (active); in test [10], -2.3% (active); in [11] it was 5.09% (active); in test [12] it was 36.7% (inactive). Besides, the growth is 17.2% (inactive) in test [13]; 27.4% (inactive) in test [14]; 23.4% (inactive) in test [15]; 7.43% (active) in [16]; 20% (inactive) in [17]; 65.2% (inactive) in test [18]. The growth in test [19] was 13.4% (inactive); in test [20], -4.51% (active).

With `O=C1/C(=C/c2ccccc2)CN(C(=O)C(Cl)Cl)C/C1=C\c1ccccc1`, the growth is -24.2% (active) in [1]; 5.46% (active) in test [2]; 43.9% (inactive) in test [3]; -35.8% (active) in test [4]; -63.8% (active) in test [5]; -32.8% (active) in test [6]. The growth in [7] was -32.3% (active); in test [8], -66.4% (active); in test [9], -88.4% (active); in [10], -25.7% (active); in test [11], 38.4% (inactive); in test [12], 12.2% (inactive). Further, the growth in [13] was -40.7% (active); in test [14] it was -52.8% (active); in [15], 59.5% (inactive); in [16], -74.6% (active); in test [17], 4.64% (active); in [18], 4.17% (active). The growth is 8.2% (active) in [19] and 4.99% (active) in [20].

Regarding `Cc1ccc(-c2nc3nc(-c4ccc(F)cc4)nc(N4CCCNCC4)c3o2)cc1`, the growth in test [1] was -84.5% (active); in [2], -81.6% (active); in test [3], -96% (active); in test [4], -94.4% (active); in test [5], -93.2% (active); in [6], -85.2% (active). Further, the growth is -87.4% (active) in [7]; -82.3% (active) in test [8]; -88.6% (active) in [9]; -93.8% (active) in test [10]; -61.2% (active) in [11]; -75.6% (active) in test [12]. Moreover, the growth is -91.2% (active) in test [13]; -88.5% (active) in test [14]; -93.8% (active) in [15]; -99.3% (active) in test [16]; -95.4% (active) in [17]; 77.5% (inactive) in [18]. Besides, the results for the growth in test [19] and in test [20] were -77.7% (active) and -61.1% (active), respectively.

With `N=C(N)SCc1c2ccccc2c(CSC(=N)N)c2ccccc12`, the growth in test [1] was 93.9% (inactive); in [2], 65.9% (inactive); in test [3] it was 89.5% (inactive); in test [4] it was 111% (inactive); in test [5] it was 61.1% (inactive); in [6] it was 61.8% (inactive). The growth in test [7] was 68.9% (inactive); in test [8], 72.9% (inactive); in test [9], 55.7% (inactive); in [10], 99% (inactive); in [11], 79.2% (inactive); in test [12] it was 76.5% (inactive). Further, the growth was 53.7% (inactive) in test [13]; 80.8% (inactive) in [14]; 98.5% (inactive) in test [15]; 51.2% (inactive) in [16]; 61.7% (inactive) in [17]; 89.9% (inactive) in test [18]. Further, the growth in test [19] was 6.24% (active); in test [20] it was -5.95% (active).
